# Laboratory results reported in PubChem BioAssay (NCI).
# About 83,000 compounds went through this panel and 20% of them were active in at least one assay; those are over-represented in the sample as a whole.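 Interpretation: 100, growth as untreated; towards 0, rising growth inhibition; 0, no net growth; 0 to -100, cell death. Compounds scoring below 10 were considered active.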 Values without a mark were called inactive. The source made the active and inactive calls.
# Legend:
# Test in all cases: NCI-60 one-dose screen, 48 h (100 = growth as untreated, 0 = no growth, -100 = all killed)
# [1] = system: DU-145 prostate; details: 10 µM
# [2] = system: K-562 leukemia; details: 10 µM
# [3] = system: MALME-3M melanoma; details: 10 µM
# [4] = system: MDA-MB-231 breast; details: 10 µM
# [5] = system: RXF 393 renal; details: 10 µM
# [6] = system: SF-268 CNS; details: 10 µM
# [7] = system: SF-295 CNS; details: 10 µM
# [8] = system: SF-539 CNS; details: 10 µM
# [9] = system: UACC-257 melanoma; details: 10 µM
# [10] = system: M14 melanoma; details: 10 µM
# [11] = system: HCT-15 colon; details: 10 µM
# [12] = system: HT29 colon; details: 10 µM
# [13] = system: SNB-75 CNS; details: 10 µM
# [14] = system: SNB-19 CNS; details: 10 µM
# [15] = system: U251 CNS; details: 10 µM
# [16] = system: PC-3 prostate; details: 10 µM
# [17] = system: SK-MEL-5 melanoma; details: 10 µM
# [18] = system: UACC-62 melanoma; details: 10 µM unless noted
# [19] = system: LOX IMVI melanoma; details: 10 µM
# [20] = system: SK-MEL-28 melanoma; details: 10 µM
SMILES,growth [1],growth [2],growth [3],growth [4],growth [5],growth [6],growth [7],growth [8],growth [9],growth [10],growth [11],growth [12],growth [13],growth [14],growth [15],growth [16],growth [17],growth [18],growth [19],growth [20]
COc1cc2cc(c1Cl)N(C)C(=O)C[C@H](OC(=O)[C@H](C)N(C)C(C)=O)[C@]1(C)O[C@H]1[C@H](C)[C@@H]1C[C@@](O)(NC(=O)O1)[C@H](OC)C=C/C=C(\C)C2,-40.4% (active),-2.18% (active),33.7%,-13.1% (active),13.3%,23.5%,-13.8% (active),-23.5% (active),12.4%,-26.2% (active),-14.5% (active),-29.3% (active),-49% (active),14.4%,11.5%,0.19% (active),-24.4% (active),9.3% (active),18.4%,–
CCOc1ccc(Br)cc1/C=N\N=C\c1cc(Br)ccc1OCC,102%,95.3%,105%,108%,145%,97.6%,100%,101%,92.7%,98.6%,109%,107%,98.5%,117%,103%,93.8%,109%,104%,105%,115%
Cc1cccc([N+](=O)[O-])c1Cl,105%,119%,109%,113%,103%,101%,104%,105%,105%,106%,99.6%,112%,95.2%,106%,102%,102%,98.8%,105%,101%,107%
Cc1ncc(C#N)c(N)n1,114%,120%,93.8%,98.9%,89.6%,107%,98%,105%,106%,95.9%,100%,112%,77.8%,102%,100%,90%,89.9%,99.7%,100%,102%
OCc1ccc(-c2ccc(-c3ccc(CO)s3)o2)s1,6.59% (active),-3.52% (active),78.1%,98.8%,57%,73.4%,13.6%,43.8%,32.5%,87.6%,51%,-26.5% (active),58.8%,78.4%,15.3%,73.1%,60.6%,-35% (active),73.2%,–
COc1cc(C(N)=O)cc(OC)c1OC,112%,112%,110%,105%,119%,101%,100%,98.9%,102%,107%,101%,102%,86.6%,99.2%,96.5%,106%,106%,94.2%,104%,116%
Clc1ccc(-c2n[nH]c3c2Cc2ccccc2-3)cc1Cl,130%,92.4%,102%,98%,154%,109%,99.5%,95.6%,-6.12% (active),100%,87.8%,106%,84.9%,93.8%,97.9%,92.4%,95.6%,91.2%,97.4%,114%
Cc1cc(O)ccc1O,114%,94.1%,101%,87.3%,112%,102%,129%,95.5%,99.5%,96.4%,108%,114%,114%,112%,107%,97.7%,88.6%,80.8%,92.5%,108%
CC(O)COc1ccc(-c2ccccc2)cc1 (stereo unspecified),108%,102%,115%,96.6%,106%,99.4%,107%,104%,119%,108%,96.3%,116%,102%,98.4%,99.7%,101%,99.1%,92.4%,101%,103%
CC1=CC(C)(C)NC(=S)N1c1ccc(S(=O)(=O)O)c2cccc(S(=O)(=O)O)c12,111%,116%,115%,98.3%,107%,104%,113%,105%,112%,107%,105%,133%,90.5%,109%,113%,92.5%,101%,97.5%,107%,112%
O=C(/C(=N/O)c1ccccc1)c1ccccc1,111%,120%,82%,98.5%,102%,100%,94.4%,104%,97%,108%,96.8%,117%,85.4%,100%,94.6%,94.9%,97.4%,88.3%,105%,105%
CCOC(=O)CNN,98.6%,79.5%,103%,107%,108%,103%,102%,108%,97%,107%,108%,105%,94.7%,100%,95.7%,99.3%,90.5%,103%,90.6%,115%
CNS(=O)(=O)c1ccc(Cl)c(Cl)c1,111%,99.5%,111%,98.2%,99.7%,96.1%,101%,91.7%,124%,98.5%,99.9%,106%,87.8%,106%,99.3%,113%,96.7%,86.6%,102%,119%
CCCCN(CCCC)CCCO,110%,114%,129%,116%,119%,101%,124%,101%,113%,108%,100%,126%,86.7%,112%,116%,180%,104%,106%,101%,–
O=C1Cc2ccccc2C(=O)O1,129%,106%,122%,108%,114%,110%,107%,103%,91.9%,98.7%,110%,109%,95.8%,103%,104%,85.1%,105%,106%,102%,–
CC1CC(O)C2C3(C)CCCC2(COC3=O)C12CCC1(CCOC1=O)O2 (stereo unspecified),105%,127%,116%,126%,114%,107%,131%,101%,114%,96.8%,102%,109%,96.4%,108%,102%,94%,111%,114%,107%,–
CC1(O)CCCCC1O (stereo unspecified),115%,94.6%,106%,108%,112%,106%,110%,97%,83.4%,104%,102%,106%,96.5%,97.3%,104%,98.4%,107%,96.5%,106%,113%

SMILES,growth [1],growth [2],growth [3],growth [4],growth [5],growth [6],growth [7],growth [8],growth [9],growth [10],growth [11],growth [12],growth [13],growth [14],growth [15],growth [16],growth [17],growth [18],growth [19],growth [20]
CC1OC(Oc2c(-c3ccc(O)c(O)c3)oc3cc(O)cc(O)c3c2=O)C(O)C(O)C1O (stereo unspecified),109%,103%,110%,107%,110%,104%,105%,110%,104%,106%,113%,107%,96.5%,105%,104%,95.5%,91.8%,103%,97.1%,105%
COc1cc2nn(-c3ccccc3N)nc2cc1OC,107%,99.3%,103%,116%,87%,100%,105%,96.5%,107%,107%,102%,103%,72.6%,99.9%,91.7%,97.8%,98.4%,103%,94.7%,–
COc1cc(C(=O)NC(=S)Nc2ccc3ccccc3c2)cc(OC)c1OC,102%,88%,90.1%,100%,94.5%,103%,44.7%,93.1%,90.7%,115%,87.4%,100%,92%,107%,102%,82.4%,55.5%,36.5%,91%,98.1%
c1cc2cccc3c4cccc5cccc(c(c1)c23)c54,115%,110%,119%,94.4%,106%,101%,118%,99%,125%,106%,99.9%,110%,88.5%,99.5%,120%,93.5%,102%,93.2%,97.7%,107%
CCOC(=O)c1ccc(NC(=S)P(=O)(c2ccccc2)c2ccccc2)cc1,113%,56.2%,108%,109%,120%,94.5%,104%,106%,108%,97.7%,98.5%,111%,101%,106%,99.2%,80.1%,104%,99.4%,84.8%,106%
O=C1C=C(Nc2ccc([N+](=O)[O-])cc2)c2ccccc2C1=O,68.9%,13.2%,51.6%,22.5%,69.2%,55.6%,53.1%,36.8%,48.8%,13.3%,31.2%,99.4%,42.9%,52.8%,28.5%,23.9%,11.7%,17.7%,9.66% (active),50.3%
C[N+](C)=c1ccc2nc3c(cc(Nc4ccccc4)c4ccccc43)oc-2c1,55.4%,38.5%,28.2%,47%,69.2%,80.3%,59.5%,74.3%,38.6%,33.9%,56.7%,52.2%,86.7%,57.2%,23.4%,47.3%,46.3%,44.8%,30.4%,23.5%
CSC[C@H](NC(=O)COc1cccc2cnccc12)C(=O)NC(Cc1ccccc1)C(O)C(=O)N1CSC[C@H]1C(=O)NC(C)(C)C (stereo partly specified),98.9%,107%,105%,93.8%,100%,94.4%,97.4%,103%,106%,99.3%,96.3%,108%,-20.5% (active),103%,102%,96.3%,102%,98.3%,102%,–
Oc1ccc2c(c1)OCC1(O)Cc3cc(O)c(O)cc3C21 (stereo unspecified),99.1%,20.7%,88.8%,93.2%,89.1%,96.8%,97.1%,91.7%,96.6%,90.6%,80.6%,92.4%,22.8%,117%,90.7%,69.5%,95.5%,91.5%,98.2%,–
CCCCCCCCCCC(C)Br (stereo unspecified),113%,93.2%,104%,113%,103%,113%,94.9%,110%,101%,112%,104%,109%,97%,103%,103%,101%,102%,104%,94.3%,112%
O=C1N(C[P+](c2ccccc2)(c2ccccc2)c2ccccc2)CCCN1C[P+](c1ccccc1)(c1ccccc1)c1ccccc1,117%,93.9%,103%,90.8%,113%,115%,96.4%,106%,101%,98.2%,110%,102%,88.4%,98.3%,95.2%,92.5%,106%,94.7%,108%,102%
C=CC(=O)OCCCCCCCC,102%,103%,108%,109%,120%,102%,104%,99.5%,96.7%,104%,95%,124%,91.2%,101%,98.8%,106%,110%,102%,101%,110%
O=C(O)CCC(=O)OC(C1CO1)C(OC(=O)CCC(=O)O)C1CO1 (stereo unspecified),105%,103%,86.9%,130%,99.9%,105%,92.3%,95.2%,85%,98.9%,97.9%,100%,94.7%,111%,95.7%,96.3%,98.8%,111%,97.1%,110%
COc1cc(/C=N\Nc2ccccc2)ccc1OC(=O)c1ccccc1,55.3%,12%,89.5%,86.3%,100%,57.5%,50.5%,24.4%,81.8%,60.2%,24.4%,72.5%,85.4%,108%,81.5%,49.8%,74.7%,24.4%,3.86% (active),87.6%
CN(C)C(=O)Oc1cccc([N+](C)(C)C)c1,113%,104%,131%,91.1%,114%,106%,96.8%,106%,97.8%,126%,95.6%,115%,85.1%,105%,97.9%,98.5%,94.9%,104%,105%,108%
O=C(O)CCCC(=O)O,99.8%,120%,83.8%,106%,99.5%,94.1%,110%,104%,87.9%,106%,101%,106%,85.7%,99.4%,94.3%,95.1%,102%,105%,95.3%,–
